Data as given in publication PMC4336329 (PLoS ONE, 2015).
In all, about 310,000 compounds went through this assay and about 14,000 (4.5%) showed an effect of 50% or more. The effect is printed as a negative number. This excerpt belongs to a sample that is enriched for strong results.

Molecular target: human ether-à-go-go-related gene (hERG) potassium channel (human, UniProt Q12809)
Assay: primary screen, population patch clamp on CHO cells stably expressing hERG; higher = less effect of the substance
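Further: peak tail current of the secondary pulse compared with the same well before compound.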

Chain of human ether-à-go-go-related gene (hERG) potassium channel (Q12809 whole entry, looked up): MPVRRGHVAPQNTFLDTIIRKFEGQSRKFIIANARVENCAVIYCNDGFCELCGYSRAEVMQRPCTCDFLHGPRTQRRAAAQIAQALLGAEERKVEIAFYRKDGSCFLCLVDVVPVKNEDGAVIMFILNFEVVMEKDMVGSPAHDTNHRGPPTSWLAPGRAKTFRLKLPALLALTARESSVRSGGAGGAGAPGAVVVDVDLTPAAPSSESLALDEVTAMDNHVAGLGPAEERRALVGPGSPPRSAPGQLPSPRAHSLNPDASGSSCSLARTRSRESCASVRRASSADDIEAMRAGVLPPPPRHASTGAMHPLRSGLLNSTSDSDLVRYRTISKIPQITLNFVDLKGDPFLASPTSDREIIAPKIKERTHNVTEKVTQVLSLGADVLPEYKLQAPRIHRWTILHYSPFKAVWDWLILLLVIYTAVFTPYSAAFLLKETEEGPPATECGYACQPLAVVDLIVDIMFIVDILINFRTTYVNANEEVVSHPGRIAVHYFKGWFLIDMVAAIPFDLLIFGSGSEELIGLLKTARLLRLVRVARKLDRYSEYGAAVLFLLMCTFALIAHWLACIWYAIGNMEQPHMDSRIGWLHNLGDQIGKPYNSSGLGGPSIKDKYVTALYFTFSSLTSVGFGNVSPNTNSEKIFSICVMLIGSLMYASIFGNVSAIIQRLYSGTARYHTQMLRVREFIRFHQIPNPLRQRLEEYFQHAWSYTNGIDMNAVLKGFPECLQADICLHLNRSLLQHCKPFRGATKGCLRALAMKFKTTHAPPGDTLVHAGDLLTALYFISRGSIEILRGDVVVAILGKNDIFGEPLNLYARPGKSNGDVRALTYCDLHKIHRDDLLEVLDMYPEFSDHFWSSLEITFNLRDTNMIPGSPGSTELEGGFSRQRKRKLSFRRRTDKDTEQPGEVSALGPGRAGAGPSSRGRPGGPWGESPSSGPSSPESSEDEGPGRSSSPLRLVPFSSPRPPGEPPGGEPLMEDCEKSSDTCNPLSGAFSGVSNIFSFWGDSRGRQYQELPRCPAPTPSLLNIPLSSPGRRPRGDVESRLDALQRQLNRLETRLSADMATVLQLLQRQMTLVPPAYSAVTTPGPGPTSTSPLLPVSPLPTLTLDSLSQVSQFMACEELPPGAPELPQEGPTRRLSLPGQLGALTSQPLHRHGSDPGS

| SMILES | hERG current change (%, negative = inhibition) at 10uM |
| --- | --- |
| CC(=O)N1CCN(C(=O)c2ccc(Cl)c(NC(=O)c3cccs3)c2)CC1 | -15.3% |
| COc1cc2cc(CN(C(=O)Nc3ccccc3)C3CCCC3)c(=O)[nH]c2cc1OC | -44.2% |
| COc1ccc(CNCC(O)COc2cccc3c2OC(C)(C)C3)cc1.Cl (centres unmarked) | -60.5% |
| CC1(C)CC(NC(=O)c2cccc(S(=O)(=O)N(Cc3ccccc3)c3ccccc3)c2)CC(C)(C)N1 | -45.3% |
| Cc1ccc(F)cc1NC(=O)c1ccc(NS(=O)(=O)c2ccc(Br)s2)cc1 | -70% |
| COc1cc(NC(=O)CN2CCN(S(=O)(=O)c3ccc(C(C)C)cc3)CC2)cc(OC)c1 | -11.5% |
| COc1ccc(CN2C(=O)CN=C2Nc2cc(C)ccc2C)cc1.Cl | 1.79% |
| COc1cc(S(=O)(=O)NCC2CCCO2)c(OC)cc1Cl (centres unmarked) | 10.6% |
| CCOc1ccccc1Nc1nc(N)nc(CN2CCCCC2C)n1 (centres unmarked) | -50% |
| COC(=O)c1ccccc1NC(=S)NC(NC(=O)c1ccccc1[N+](=O)[O-])C(Cl)(Cl)Cl (centres unmarked) | -1.4% |
| CC1CCN(S(=O)(=O)c2ccc3c(c2)N(CC(=O)NCCCN2CC(C)CC(C)C2)C(=O)CS3)CC1 (centres unmarked) | -66.2% |
| CC1CCc2sc(C(=O)NC3CCN(Cc4ccccc4)CC3)cc2C1 (centres unmarked) | -54.1% |
| COc1ccc(C(=O)NC(=S)Nc2ccccc2F)cc1 | 9.53% |
| Cc1cccc(OCC(=O)NCC(=O)n2nc(C)cc2C)c1 | 10.5% |
| O=C(Nc1cccc(C(=O)O)c1)/C(=C/c1ccc2c(c1)OCO2)NC(=O)c1cccc(Br)c1 | 7.35% |
| S=C(NCCc1ccccc1)N1CCN(C2CCCCC2)CC1 | -63.4% |
| COc1ccc(C(=O)NCc2nnc(SCC(=O)NO)n2Cc2ccccc2)cc1 | -5.01% |
| O=C(Cc1ccccc1)Nc1scc(-c2ccccc2)c1C(=O)N1CCOCC1 | -57.4% |
| COc1ccc(OCC(=O)N2CCN(C(=O)c3cccs3)CC2)cc1 | -43.3% |
| CC(C)c1nc2sc3c(c2c(=O)n1N)CC(C)(C)OC3 | 8.71% |
| O=C(O)CCC1=C2c3ccccc3CCN2C(=O)CC1 | 9.77% |
| Cc1cnc(NC(=O)CCCNC(=O)c2ccc(Cl)cc2)s1 | 12.8% |
| Cc1ccc(/C=C(\NC(=O)c2ccccc2)C(=O)NCCc2ccccn2)o1 | -12.8% |
| N#Cc1c(Cl)nc(SCc2ccccc2)nc1-c1ccccc1 | 8.45% |
| COC(=O)C1=C(C)NC(C)=C(C(=O)O[C@@H]2CCCN(Cc3ccccc3)C2)[C@@H]1c1cccc([N+](=O)[O-])c1.Cl | 9.68% |
| c1ccc(-n2cc(CN3CCC(N4CCOCC4)CC3)c(-c3ccc4c(c3)OCO4)n2)cc1 | -50.8% |
| CC(=O)Nc1sc2c(c1C(c1ccccn1)N1CCN(C)CC1)CCCC2 (centres unmarked) | -12.9% |

| SMILES | hERG current change (%, negative = inhibition) at 10uM |
| --- | --- |
| O=C(O)C(=O)O.OC(CNCCc1ccc(C(F)(F)F)cc1)COC(c1ccccc1)c1ccccc1 (centres unmarked) | -34.7% |
| O=C(Nc1ccccc1N1CCCC1)c1ccc(F)c(S(=O)(=O)N2CCOCC2)c1 | -22.5% |
| CCCC(=O)NC(c1ccc(Cl)cc1Cl)c1ccc2cccnc2c1O (centres unmarked) | 0.094% |
| CC(C)CN1CCN(Cc2ccc3ncccc3c2)CC1CCO (centres unmarked) | -13.2% |
| Fc1ccc(NCc2nnc(SCc3nnc(-c4ccccc4)o3)n2Cc2ccccc2)cc1 | -46% |
| CCCCN(CCCC)Cc1cc2ccccc2c2c1COC2 | -54.6% |
| CCn1c(O)c(C=NCc2cccs2)c(=O)[nH]c1=O | -6.15% |
| O=c1cc(-c2ccccc2)oc2ccc(O)cc12 | -9.74% |
| CCn1c(SCC(=O)NCc2ccc3c(c2)OCO3)nnc1-c1ccncc1 | 13% |
| CCOC(=O)C1(CCCc2ccccc2)CCN(C(=O)C2CCCN(C(N)=O)C2)CC1 (centres unmarked) | -72.4% |
| O=c1oc2ccccc2c(N2CCCCC2)c1CN1CCCC1 | -54.4% |
| O=C(NC(=S)N(Cc1ccccc1)Cc1ccccc1)c1ccccc1F | 18.5% |
| O=C(CSc1ccc2nnc(-c3ccccn3)n2n1)N1CCOCC1 | -24.5% |
| CCOC(=O)C1CCN(C(=O)CS(=O)Cc2nc(-c3ccc(C)cc3)oc2C)CC1 (centres unmarked) | -0.626% |
| CCN(CC)S(=O)(=O)c1cc(NS(=O)(=O)c2cccc(Cl)c2Cl)ccc1C | -1.79% |
| COC(=O)CCCC1=CC2=C(c3ccccc3)C(=O)C(C)(OC(=O)C3CCCC3)C(=O)C2=CN1Cc1ccc(OC)cc1 (centres unmarked) | -4.26% |
| COc1cccc(CN(C)C(=O)c2ccc(N3CCCC3)c([N+](=O)[O-])c2)c1 | -45.3% |
| CC(=O)N1CCc2c(sc(NC(=O)C3COc4ccccc4O3)c2C(N)=O)C1 (centres unmarked) | -20% |
| CCOC(=O)C1=C(c2cccc(Oc3ccccc3)c2)NC(=S)NC1C (centres unmarked) | -15.8% |
| CCOC(=O)N1CCN(C(=O)c2ccc3c(c2)NC(=O)/C(=C/c2ccccc2)S3)CC1 | -17.8% |
| CCn1c(CN2CCN(CCO)CC2)nc2ccccc21 | 5.04% |
| O=C(O)c1cccc2c1C(=O)N(CC1CCCO1)C2 (centres unmarked) | 24.2% |
| Cn1ncc(Br)c1C(=O)N/N=C/c1cccc(OC2CSC2)c1 | -8.23% |
| COc1cc(CC(=O)OCC(=O)c2ccc3c(c2)OCCO3)cc(OC)c1OC | -58.6% |
| COc1cc2cc(CN(Cc3cccnc3)C(=O)Nc3ccccc3)c(=O)[nH]c2cc1OC | -21.8% |
| O=c1c2ccccc2nc(/C=C/c2ccccc2)n1CCCO | -8.23% |
| CC(O)CNCCCOc1ccccc1OCc1ccccc1.O=C(O)C(=O)O (centres unmarked) | -36.7% |

| SMILES | hERG current change (%, negative = inhibition) at 10uM |
| --- | --- |
| CCOC(=O)C1CCN(C(=O)Cn2nc(CC)n3cccc3c2=O)CC1 | -0.254% |
| CCOc1ccccc1N1CCN(C(=O)NCc2ccc(F)cc2)CC1 | -9.29% |
| CCN1CCN(C2=C(NS(=O)(=O)c3ccc(C)cc3)C(=O)c3ccccc3C2=O)CC1 | -57.1% |
| CC(NCc1ccc(OCC(N)=O)cc1)C12CC3CC(CC(C3)C1)C2.Cl (centres unmarked) | -11.2% |
| CCOc1ccccc1C(=O)NC(C(=O)NCc1ccc(F)cc1)C(C)C (centres unmarked) | -14.7% |
| CCOC(=O)C1CCC2(CC1)C(C#N)=C(N)Oc1n[nH]c(C)c12 (centres unmarked) | -14.2% |
| CCCNS(=O)(=O)c1ccc(OCC(=O)N2CCN(Cc3ccccc3)CC2)cc1 | -28.6% |
| CCCN1CCN(CCCNC(=O)CCn2nc(-c3ccccc3)ccc2=O)CC1 | -47.4% |
| O=[N+]([O-])c1ccc(O)c(NC(=S)Nc2ccccc2)c1 | 23.9% |
| CC1CCCN(CC(O)COCc2ccccc2)C1.Cl (centres unmarked) | -1.07% |
| O=S(=O)(c1ccc(Cl)cc1)N1CCC(N2CCCCCC2)CC1 | -49.9% |
| Cc1cc(C)c2c(N)c3cccc(C)c3nc2n1 | -64.7% |
| NC(=O)c1ccccc1-c1nc(-c2ccccc2)no1 | -76.5% |
| CCC(C)(C(=O)NC1CCCCC1)N(C)C(=O)c1ccccn1 (centres unmarked) | 2.9% |
| CCn1c(NN=O)nc2ccccc21 | 15.6% |
| CN(C)CCN(C(=O)CN1C(=O)c2ccccc2C1=O)c1nc2cc3c(cc2s1)OCO3.Cl | -57% |
| CCOC(=O)N1CCN(C(=O)CSc2ccc3nnc(-c4ccccn4)n3n2)CC1 | -36% |
| Cc1ccc(C(C)C)c(OCc2nn(CC(=O)c3ccc(Cl)cc3)c3[n+]2CCCCC3)c1.[Br-] | -73.3% |
| CC(C)C[C@H](NC(=O)c1nc[nH]c1C(=O)NCc1ccc(CNC(=O)OC(C)(C)C)cc1)C(=O)OCc1ccccc1 | 2.91% |
| O=C(CCCCn1c(=O)[nH]c2ccccc2c1=O)NCc1ccc2c(c1)OCO2 | -6.99% |
| O=C(c1ccccc1)c1ccc(C(=O)N2CCN(c3ccccc3Cl)CC2)cc1 | -13.3% |
| N#CCC(=O)Nc1nc(-c2ccc3c(c2)OCCO3)cs1 | 13.1% |
| O=C(c1ccccc1)C1CCN(CC(=O)N2CCN(c3ccccc3)CC2)CC1 | -14.9% |
| O=C(NCCN1CCOCC1)c1ccc(F)cc1 | 1.66% |
| COc1cc2c(cc1OC)C(c1cc3cc4c(cc3[nH]c1=O)OCO4)N(C(=O)C(C)C)CC2 (centres unmarked) | -4.79% |
| Cc1cccc(OCc2nnc(SCC(=O)Nc3cccc(C(=O)N4CCOCC4)c3)o2)c1C | -2.16% |
